The target of the first assay is T1, Tyrosine-protein kinase ZAP-70 (Homo sapiens) (UniProt P43403).
T1 sequence (whole entry): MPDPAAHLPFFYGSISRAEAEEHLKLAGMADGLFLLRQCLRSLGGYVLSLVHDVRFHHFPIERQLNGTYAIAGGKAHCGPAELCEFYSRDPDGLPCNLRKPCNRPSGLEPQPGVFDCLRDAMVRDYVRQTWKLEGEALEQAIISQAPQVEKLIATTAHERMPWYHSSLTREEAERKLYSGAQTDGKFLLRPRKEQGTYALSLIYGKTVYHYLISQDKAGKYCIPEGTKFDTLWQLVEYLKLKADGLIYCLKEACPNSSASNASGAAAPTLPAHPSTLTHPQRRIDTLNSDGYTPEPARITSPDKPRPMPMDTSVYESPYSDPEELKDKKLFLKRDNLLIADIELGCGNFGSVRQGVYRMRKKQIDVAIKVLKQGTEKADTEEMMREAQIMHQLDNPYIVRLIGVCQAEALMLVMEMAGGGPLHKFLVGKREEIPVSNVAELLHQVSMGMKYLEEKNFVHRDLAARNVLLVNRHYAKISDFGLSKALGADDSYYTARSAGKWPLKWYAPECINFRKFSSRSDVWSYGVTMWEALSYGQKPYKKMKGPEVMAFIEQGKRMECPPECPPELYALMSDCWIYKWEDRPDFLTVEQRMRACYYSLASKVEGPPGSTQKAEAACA
The conditions noted are these: at 1 µM.
Death-associated protein kinase 3 (Homo sapiens), sequence (O43293 whole entry, looked up): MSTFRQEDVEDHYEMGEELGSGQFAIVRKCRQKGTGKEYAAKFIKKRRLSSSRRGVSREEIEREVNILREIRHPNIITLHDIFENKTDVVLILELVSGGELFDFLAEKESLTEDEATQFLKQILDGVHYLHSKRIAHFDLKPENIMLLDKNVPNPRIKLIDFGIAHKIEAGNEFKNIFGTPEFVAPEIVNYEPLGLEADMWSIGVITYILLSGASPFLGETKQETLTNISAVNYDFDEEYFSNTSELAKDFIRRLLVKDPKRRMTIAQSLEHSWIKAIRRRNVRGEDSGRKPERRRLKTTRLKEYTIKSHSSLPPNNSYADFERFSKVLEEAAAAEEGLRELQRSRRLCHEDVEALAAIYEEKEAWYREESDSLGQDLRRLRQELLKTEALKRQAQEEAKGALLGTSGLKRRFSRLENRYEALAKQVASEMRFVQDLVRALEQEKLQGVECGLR
On to `COc1ccc(-c2cnc3c(-c4ccsc4)cnn3c2)cc1`, for which the residual activity was found to be 122%.

Take `O=C1NC(=O)C(c2cn(CCCn3ccnc3)c3ccccc23)=C1Nc1ccccc1`: the residual activity was found to be 101%.

Consider `CCCCc1c(-c2ccc(OC)cc2)[nH]c2nccnc12`, for which the residual activity was found to be 111%.

For the compound `O=C1Cc2c([nH]c3ccc([N+](=O)[O-])cc23)-c2ccccc2N1`, the residual activity was found to be 125%.

In the case of `O=c1c(-c2ccc(F)cc2)c(-c2ccncc2)[nH]n1-c1ccc(Cl)cc1`, the residual activity stood at 127%.

Regarding `COc1ccc(CNC(=O)Nc2ncc([N+](=O)[O-])s2)cc1`, the residual activity was determined as 100%.

In the case of `O=C(NC(NC(=S)Nc1ccc(F)c([N+](=O)[O-])c1)C(Cl)(Cl)Cl)C(c1ccccc1)c1ccccc1` (stereo unspecified), the residual activity stood at 126%.

With `Fc1ccc(-c2nc3n(c2-c2ccncc2)CCS3)cc1`, the residual activity was determined as 127%.

For `COc1cc2ncnc(Nc3cccc(Cl)c3)c2cc1OC`, the residual activity was found to be 103%.

`CC(C)c1nn(-c2c(Cl)cccc2Cl)c2nc(Cc3ccc(OCCO)cc3)[nH]c(=O)c12`: the residual activity worked out at 104%.

Take `CCN(CC)CCNC(=O)c1c(C)[nH]c(/C=C2\C(=O)Nc3ccc(Cl)cc32)c1C`: the residual activity came to 116%.

As for `Nc1nccc(-c2c(-c3ccc(F)cc3)ncn2C2CCNCC2)n1`, the residual activity amounted to 130%.

For `O=C1Nc2ccc(Cl)cc2/C1=C/c1cc(Cl)c(O)c(Cl)c1`, the residual activity worked out at 96%.

Take `Nc1ncnc2[nH]nc(Nc3ccc(F)cc3)c12`: the residual activity is 99%.

A further assay has as its target Death-associated protein kinase 3 (Homo sapiens) (UniProt O43293). The conditions noted are these: at 1 µM.
With `Nc1n[nH]c2nc3ccccc3nc12`, the residual activity came to 99%.

Regarding `N#C/C(=C\c1ccc(O)c(O)c1)C(=O)NCc1ccccc1`, the residual activity is 89%.

In the case of `CSc1nc(-c2ccc(F)cc2)c(-c2ccnc(NC(C)c3ccccc3)c2)[nH]1` (stereo unspecified), the residual activity worked out at 84%.

Regarding `O=c1c(-c2ccc(F)cc2)c(-c2ccncc2)[nH]n1-c1ccc(Cl)cc1`, the residual activity is 101%.

Take `O=C(Nc1nc2ccccc2n1CCN1CCOCC1)c1cccc([N+](=O)[O-])c1`: the residual activity amounted to 83%.

Consider `O=C(NC(NC(=S)Nc1ccc(F)c([N+](=O)[O-])c1)C(Cl)(Cl)Cl)C(c1ccccc1)c1ccccc1` (stereo unspecified), for which the residual activity was determined as 96%.

As for `COc1ccc(Cl)cc1NC(=O)Nc1cc(C)nc2ccccc12`, the residual activity came to 88%.

Turning to `COc1cc2ncnc(Nc3cccc(Cl)c3)c2cc1OC`, the residual activity amounted to 89%.

As for `CCN(CC)CCNC(=O)c1c(C)[nH]c(/C=C2\C(=O)Nc3ccc(Cl)cc32)c1C`, the residual activity amounted to 44%.

Take `CC(C)N(CCC(=O)c1ccc2ccccc2c1)Cc1ccccc1`: the residual activity was 85%.

Take `O=C1Nc2ccc(Cl)cc2/C1=C/c1cc(Cl)c(O)c(Cl)c1`: the residual activity is 77%.

Consider `O=C1NC(=O)C(c2cn(CCCO)c3ncccc23)=C1c1cnccn1`, for which the residual activity came to 95%.

Take `Nc1ncnc2[nH]nc(Nc3ccc(F)cc3)c12`: the residual activity amounted to 116%.

For a further assay the target is unchanged. The conditions noted are these: at 10 µM.
As for `Nc1n[nH]c2nc3ccccc3nc12`, the residual activity amounted to 94%.

Take `O=C(Nc1nc2ccccc2n1CCN1CCOCC1)c1cccc([N+](=O)[O-])c1`: the residual activity is 55%.

As for `CCCCc1c(-c2ccc(O)cc2)[nH]c2nccnc12`, the residual activity is 99%.

On to `O=C(NC(NC(=S)Nc1ccc(F)c([N+](=O)[O-])c1)C(Cl)(Cl)Cl)C(c1ccccc1)c1ccccc1` (stereo unspecified), for which the residual activity turned out to be 100%.

`COc1ccc(Cl)cc1NC(=O)Nc1cc(C)nc2ccccc12`: the residual activity is 87%.

For `COc1cc2ncnc(Nc3cccc(Cl)c3)c2cc1OC`, the residual activity came out at 101%.

Take `CC(C)c1nn(-c2c(Cl)cccc2Cl)c2nc(Cc3ccc(OCCO)cc3)[nH]c(=O)c12`: the residual activity came out at 129%.

Turning to `CCN(CC)CCNC(=O)c1c(C)[nH]c(/C=C2\C(=O)Nc3ccc(Cl)cc32)c1C`, the residual activity worked out at 17%.

Consider `CC(C)N(CCC(=O)c1ccc2ccccc2c1)Cc1ccccc1`, for which the residual activity is 88%.

Regarding `O=C1Nc2ccc(Cl)cc2/C1=C/c1cc(Cl)c(O)c(Cl)c1`, the residual activity stood at 78%.

For the compound `O=C1NC(=O)C(c2cn(CCCO)c3ncccc23)=C1c1cnccn1`, the residual activity was 83%.

As for `Nc1ncnc2[nH]nc(Nc3ccc(F)cc3)c12`, the residual activity amounted to 107%.

The target in a further assay is RAF proto-oncogene serine/threonine-protein kinase (Homo sapiens) (UniProt P04049). The conditions noted are these: at 1 µM.
RAF proto-oncogene serine/threonine-protein kinase (Homo sapiens), sequence (P04049 whole entry): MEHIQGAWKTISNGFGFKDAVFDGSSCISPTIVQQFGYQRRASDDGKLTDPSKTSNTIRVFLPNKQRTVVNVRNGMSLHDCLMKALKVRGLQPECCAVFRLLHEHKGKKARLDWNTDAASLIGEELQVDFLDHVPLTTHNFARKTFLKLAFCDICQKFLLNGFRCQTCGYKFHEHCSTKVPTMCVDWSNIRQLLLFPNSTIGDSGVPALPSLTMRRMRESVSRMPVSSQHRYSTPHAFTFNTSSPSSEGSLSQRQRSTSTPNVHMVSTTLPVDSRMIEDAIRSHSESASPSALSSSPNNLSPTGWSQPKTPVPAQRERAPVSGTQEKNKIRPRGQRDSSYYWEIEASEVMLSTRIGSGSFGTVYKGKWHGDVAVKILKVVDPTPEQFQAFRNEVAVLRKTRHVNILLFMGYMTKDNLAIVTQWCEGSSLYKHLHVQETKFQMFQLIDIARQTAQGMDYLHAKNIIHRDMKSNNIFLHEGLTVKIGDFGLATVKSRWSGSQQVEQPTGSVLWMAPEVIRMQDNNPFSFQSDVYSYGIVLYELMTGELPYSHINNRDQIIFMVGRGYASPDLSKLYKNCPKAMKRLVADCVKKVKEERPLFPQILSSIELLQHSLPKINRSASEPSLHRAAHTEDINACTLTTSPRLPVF
As for `COc1ccc(-c2cnc3c(-c4ccsc4)cnn3c2)cc1`, the residual activity came out at 86%.

Turning to `Nc1n[nH]c2nc3ccccc3nc12`, the residual activity turned out to be 93%.

Turning to `N#C/C(=C\c1ccc(O)c(O)c1)C(=O)NCc1ccccc1`, the residual activity stood at 82%.

For the compound `O=C1NC(=O)C(c2cn(CCCn3ccnc3)c3ccccc23)=C1Nc1ccccc1`, the residual activity was 78%.

`CSc1nc(-c2ccc(F)cc2)c(-c2ccnc(NC(C)c3ccccc3)c2)[nH]1` (stereo unspecified): the residual activity was 89%.

As to `O=c1c(-c2ccc(F)cc2)c(-c2ccncc2)[nH]n1-c1ccc(Cl)cc1`, the residual activity was 33%.

In the case of `O=C(Nc1ccc(Cl)cc1)c1ccccc1NCc1ccncc1`, the residual activity came out at 41%.

As to `COc1ccc(CNC(=O)Nc2ncc([N+](=O)[O-])s2)cc1`, the residual activity worked out at 78%.

Consider `O=C1Nc2ccccc2/C1=C\c1c(Cl)[nH]c2ccccc12`, for which the residual activity was 85%.

With `CCCCc1c(-c2ccc(O)cc2)[nH]c2nccnc12`, the residual activity came to 84%.

For the compound `CCN1/C(=C/C(C)=O)Sc2ccc(OC)cc21`, the residual activity came out at 81%.

`O=C(NC(NC(=S)Nc1ccc(F)c([N+](=O)[O-])c1)C(Cl)(Cl)Cl)C(c1ccccc1)c1ccccc1` (stereo unspecified): the residual activity turned out to be 92%.

Consider `Fc1ccc(-c2nc3n(c2-c2ccncc2)CCS3)cc1`, for which the residual activity amounted to 64%.

Regarding `COc1ccc(Cl)cc1NC(=O)Nc1cc(C)nc2ccccc12`, the residual activity was determined as 79%.

`O=c1cc(N2CCOCC2)oc2c(-c3ccccc3)cccc12`: the residual activity is 68%.

As to `CC(C)c1nn(-c2c(Cl)cccc2Cl)c2nc(Cc3ccc(OCCO)cc3)[nH]c(=O)c12`, the residual activity was found to be 79%.

As to `Nc1nccc(-c2c(-c3ccc(F)cc3)ncn2C2CCNCC2)n1`, the residual activity worked out at 64%.

As to `CC(C)N(CCC(=O)c1ccc2ccccc2c1)Cc1ccccc1`, the residual activity stood at 75%.

Turning to `O=C1Nc2ccc(Cl)cc2/C1=C/c1cc(Cl)c(O)c(Cl)c1`, the residual activity came out at 2%.

Consider `O=C1NC(=O)C(c2cn(CCCO)c3ncccc23)=C1c1cnccn1`, for which the residual activity stood at 91%.

Turning to `CCOc1nc(NC(=O)Cc2cc(OC)ccc2OC)cc(N)c1C#N`, the residual activity was determined as 74%.

As to `Nc1ncnc2[nH]nc(Nc3ccc(F)cc3)c12`, the residual activity was 56%.

Broadly, the residual activity is the signal under treatment as a percentage of the control signal.

The values are drawn from ChEMBL document CHEMBL2218924, “A broad activity screen in support of a chemogenomic map for kinase signalling research and drug discovery” (Biochem J, 2013).
